ARNT TACC3 PPI = disruptors of ARNT/TACC3 protein interaction, primary screen, biochemical, AlphaScreen, single concentration; Transforming acidic coiled-coil-containing protein 3 (Homo sapiens), Q9Y6A5; AlphaScreen His-ARNT PAS-B/GST-TACC3 binding, luminescence; TACC3 fragment carries E629A point mutation; inhibition, % at 9.99 µM; 390,000 compounds, 0.66% hits;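 active means mean inhibition of replicates at least 50% and at least half of replicates each reaching 50%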;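 further: 0% = complete ARNT plus TACC3 wells and 100% = ARNT alone without TACC3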
ABCB6 inh 2 = ABCB6 transporter inhibitors, primary screen, K562-ABCB6 cells, flow cytometry, MLPCN library | ATP-binding cassette sub-family B member 6 (Homo sapiens), Q9NP58 | K562-ABCB6 porphyrin accumulation, 1 h; stronger effect = lower value | fluorescence ratio to DMSO, % at 10 µM | 360,000 compounds, 0.19% hits | AID 602162, 2011;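 active means fluorescence ratio to DMSO below 75%, the collection mean minus 3 SD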;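 further: signal is porphyrin accumulated inside mitochondria; 100% equals median channel fluorescence of DMSO control wells; lower ratio means ABCB6 inhibition with less porphyrin fluorescence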
Target sequence (Q9NP58 whole entry, looked up): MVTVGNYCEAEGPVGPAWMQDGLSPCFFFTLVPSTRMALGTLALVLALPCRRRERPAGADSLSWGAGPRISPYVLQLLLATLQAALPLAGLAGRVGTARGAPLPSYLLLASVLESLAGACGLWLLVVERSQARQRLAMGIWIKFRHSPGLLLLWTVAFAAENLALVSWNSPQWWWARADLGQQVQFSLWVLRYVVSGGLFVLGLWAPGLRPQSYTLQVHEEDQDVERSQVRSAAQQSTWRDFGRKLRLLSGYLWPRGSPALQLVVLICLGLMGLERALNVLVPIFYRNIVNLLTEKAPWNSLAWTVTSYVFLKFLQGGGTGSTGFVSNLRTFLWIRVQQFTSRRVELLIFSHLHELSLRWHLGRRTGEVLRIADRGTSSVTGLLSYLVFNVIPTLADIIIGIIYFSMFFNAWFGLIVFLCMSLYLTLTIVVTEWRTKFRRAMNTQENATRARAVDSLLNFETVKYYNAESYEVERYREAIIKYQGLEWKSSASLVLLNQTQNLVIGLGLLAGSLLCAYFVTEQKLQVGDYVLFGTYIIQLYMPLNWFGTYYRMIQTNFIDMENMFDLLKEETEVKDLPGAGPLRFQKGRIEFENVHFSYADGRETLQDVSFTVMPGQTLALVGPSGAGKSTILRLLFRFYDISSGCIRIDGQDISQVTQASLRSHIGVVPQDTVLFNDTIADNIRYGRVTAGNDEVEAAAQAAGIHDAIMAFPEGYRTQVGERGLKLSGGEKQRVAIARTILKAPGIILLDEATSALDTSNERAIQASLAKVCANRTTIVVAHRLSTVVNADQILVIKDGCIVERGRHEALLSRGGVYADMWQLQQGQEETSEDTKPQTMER
iPSC survival up = enhancers of single-cell hiPSC survival, primary screen, ATPlite luminescence. 100% = ROCK inhibitor wells, 0% = DMSO. survival enhancement, % at 20 µM. 360,000 compounds, 0.044% hits. AID 602274, 2012; in the data active means survival enhancement above about 18%;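 further: cells exposed to compounds for 16 hours before the ATP read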
CendR NRP1 mod = modulators of CendR peptide binding to NRP-1, primary screen, biochemical, fluorescence polarization, uHTS; 360,000 compounds, 0.85% hits; FAM-RPARPAR peptide binding to NRP-1; inhibition, % at 25 µM;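 active means inhibition or corrected inhibition above about 18%, plus a signal ratio from 0.5 to 1.5, limit read from the data, passing the limit was not always enough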
INS-1E GSIS act = GLuc luminescence reporter in INS-1E cells, primary screen for activators of glucose-dependent secretion of insulin; INS-1E GLuc reporter insulin secretion, 2-3 h; activation, % at 16.6 µM; 370,000 compounds, 0.61% hits; AID 743287, 2014;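 active means lowest replicate activation of at least 40%, so every replicate reaches that level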;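 further: 0% = median of neutral control wells and 100% = median of IBMX positive control wells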
ABCB6 inh CP1 = ABCB6 transporter inhibitors, confirmation, K562-ABCB6 cells, flow cytometry, cherry pick 1. shares compounds with ABCB6 inh 2. K562-ABCB6 porphyrin accumulation, 1 h; stronger effect = lower value. ratio response (% of DMSO), % at 10 µM. 700 tested, under 10 active. AID 602430, 2012;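 active means repeat-averaged ratio response below 75% of DMSO, the collection mean minus 3 SD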;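 further: median porphyrin fluorescence at 575 nm with 488 nm excitation from mitochondria; lower ratio means less porphyrin signal so ABCB6 inhibition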
* hit, by the source's call; . = no result shown. This is a sample that favours compounds with a hit; in the whole collection about 1.8% have one here.

SMILES	ARNT TACC3 PPI	ABCB6 inh 2	iPSC survival up	CendR NRP1 mod	INS-1E GSIS act	ABCB6 inh CP1
Cc1[nH]n(-c2ccccc2)c(=O)c1C=Nc1ccc2[nH]c(=O)[nH]c2c1	2	100	0	5	18	.
COCCNC(=O)CCc1nnc2ccc(N3CCC(C)CC3)nn12	1	96	0	10	9	101
C[C@H](CO)N1C[C@H](C)[C@@H](CN(C)Cc2ccccn2)Oc2ncc(C3=CCCCC3)cc2C1=O	.	.	.	.	3	.
CCCNC(=O)[C@H]1[C@H](CO)[C@H]2Cn3c(ccc(-c4cccc(F)c4)c3=O)[C@H]2N1C(=O)CC	-4	.	.	.	-5	.
CSc1ccccc1NC(=O)c1cc2c(=O)n3ccccc3nc2s1	-7	102	0	2	0	101
Clc1cc(Sc2ccc(Br)cc2)nnc1-c1ccccc1	-1	74*	-1	4	.	101
Cc1cc(C)cc(N(C(=O)c2csnn2)C(C(=O)NC2CCCC2)c2cccnc2)c1 (stereo not given)	-21	74*	0	4	3	100
C[C@H](CO)N1C[C@H](C)[C@H](CN(C)S(=O)(=O)CC(F)(F)F)OCc2ccccc2-c2ccccc2C1=O	5	.	.	.	-13	.
O=C(C[n+]1ccccc1)N/N=C/c1ccccc1F	.	101	0	12	18	.
Cc1ccc(C(=O)NNC(=S)NC(=O)COc2ccccc2)cc1	7	93	0	-19	29	.
C[C@H](CO)N1C[C@H](C)[C@H](CN(C)Cc2cccc(F)c2)Oc2cc(C#CC3CC3)ccc2S1(=O)=O	-5	.	.	.	-18	.
CCCNC(=O)N1[C@@H]2Cn3c(ccc(-c4cccc(OC)c4)c3=O)[C@H]1[C@@H](C(=O)NCC)[C@@H]2CO	21	.	.	.	8	.
Cc1ccc(S(=O)(=O)N2CCC3(CC2)CC(=O)c2ccccc2O3)cc1	-2	95	0	6	-6	.
Cc1ccc(S(=O)(=O)Nc2ccc3c(c2)C(=O)N([C@@H](C)CO)C[C@H](C)[C@H](CN(C)Cc2ccc(C(=O)O)cc2)OCCCC[C@@H](C)O3)cc1	-3	.	.	.	13	.
Cc1cc(C)cc(CC(=O)N2CCC2(C)C(=O)NS(=O)(=O)c2cccc(F)c2)c1 (stereo not given)	.	100	-2	-8	1	103
CCOc1ccccc1N(C)C(=O)c1sc2ncn(CC(=O)N3CCCCC3C)c(=O)c2c1C (stereo not given)	-7	172	0	1	-14	100
Cc1ccc(NC(=O)c2sc3ncn(CC(=O)N4CCOCC4)c(=O)c3c2C)c(Br)c1	3	99	0	16	-3	97
COc1ccccc1CN(C)C(=O)C(c1ccccc1)c1ccccc1	-9	73*	0	8	-44	100
COc1ccc(NC(=O)N2CC(=O)N3[C@H](CO)[C@H](c4ccc(C#CCC5CCCC5)cc4)[C@H]3C2)cc1	.	.	.	.	-17	.
Cc1ccc(S(=O)(=O)CCC#N)cc1	-3	19*	0	15	39	97
Cc1cc(C)n(-c2ncnc3sc4c(c23)CCCC4)n1	-7	105	-1	-2	48	.
CC(C)NC(=O)N(C)C[C@H]1Oc2ccc(N(C)C)cc2C(=O)N(C)C[C@@H]1C	.	.	.	.	12	.
O=C(c1ccc(COc2ccccc2Cl)o1)N1N=C(C(F)F)CC1(O)C(F)F (stereo not given)	-16	96	1	1	3	100
CC(C)c1ccc(CC(=O)N2CCC2(C)C(=O)NS(=O)(=O)c2ccc(F)cc2F)cc1 (stereo not given)	.	99	-4	-9	6	97
O=C(C[C@@H]1CC[C@@H]2[C@H](COC[C@@H](O)CN2Cc2cccc(Cl)c2)O1)N1CCCCC1	0	.	.	.	11	.
SMILES	ARNT TACC3 PPI	ABCB6 inh 2	iPSC survival up	CendR NRP1 mod	INS-1E GSIS act	ABCB6 inh CP1
Cc1cc(S(=O)(=O)NC2CCCCC2)ccc1OCC(=O)NCC1CCCO1 (stereo not given)	5	73*	1	1	7	99
Cc1cc(C)cc(NC(=O)c2cc3c(=O)n4ccccc4nc3s2)c1	-7	91	-1	-3	-5	97
CCNC(=O)C(=O)NCC1OCCCN1S(=O)(=O)c1ccc(F)cc1C (stereo not given)	4	101	0	4	-14	.
COCCNC(=O)C(=O)Nc1ccc(Br)cc1	-11	99	3	-14	.	.
CNC(=O)c1c[nH]n2c(=O)c(Cc3ccccc3F)c(C)nc12	-1	107	-1	-6	-9	116
O=C1c2ccccc2C(=O)c2c1cccc2N1CCCC1	20	104	1	12	.	.
NS(=O)(=O)c1ccc(Oc2ccc(S(N)(=O)=O)cc2)cc1	1	94	1	10	11	.
COc1ccc(C[C@@H]2CCn3cc(nn3)COC[C@@H](C)NC2=O)cc1	.	.	.	.	0	.
CNC[C@H]1Oc2ccc(NS(=O)(=O)c3ccc(F)cc3)cc2CC(=O)N([C@H](C)CO)C[C@@H]1C	6	.	.	.	7	.
COCCNC(=O)C1CC(c2ccc(F)cc2)=NO1 (stereo not given)	-5	100	5	9	.	.
CS(=O)(=O)Nc1cccc(NC(=O)C2Cc3c(-c4cccc(C(N)=O)c4)ccnc3O2)c1 (stereo not given)	.	61*	-2	8	.	100
Cc1ccc(C)c(OCc2ccc(C(=O)N3N=C(C(F)F)CC3(O)C(F)F)o2)c1 (stereo not given)	-5	63*	3	0	3	95
CCN(CC)CCNC(=O)CCc1nnc2ccc(N3CCC(C)CC3)nn12	1	99	-1	-2	9	103
COc1ccc(-c2ccc(C(=O)NCc3ccncc3)c3occc23)c(C)c1	.	69*	3	-1	3	98
C[C@@H]1CN([C@@H](C)CO)C(=O)c2cccc(NC(=O)NC3CCCCC3)c2O[C@H]1CN(C)S(C)(=O)=O	-5	.	.	.	8	.

Screening results: PubChem BioAssay, several laboratories
